For experiment [1], the target named is T1, Muscle, skeletal receptor tyrosine-protein kinase (Homo sapiens) (UniProt O15146).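 Further: reported value is the mean percent inhibition of MuSK kinase.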
T1 sequence (whole entry): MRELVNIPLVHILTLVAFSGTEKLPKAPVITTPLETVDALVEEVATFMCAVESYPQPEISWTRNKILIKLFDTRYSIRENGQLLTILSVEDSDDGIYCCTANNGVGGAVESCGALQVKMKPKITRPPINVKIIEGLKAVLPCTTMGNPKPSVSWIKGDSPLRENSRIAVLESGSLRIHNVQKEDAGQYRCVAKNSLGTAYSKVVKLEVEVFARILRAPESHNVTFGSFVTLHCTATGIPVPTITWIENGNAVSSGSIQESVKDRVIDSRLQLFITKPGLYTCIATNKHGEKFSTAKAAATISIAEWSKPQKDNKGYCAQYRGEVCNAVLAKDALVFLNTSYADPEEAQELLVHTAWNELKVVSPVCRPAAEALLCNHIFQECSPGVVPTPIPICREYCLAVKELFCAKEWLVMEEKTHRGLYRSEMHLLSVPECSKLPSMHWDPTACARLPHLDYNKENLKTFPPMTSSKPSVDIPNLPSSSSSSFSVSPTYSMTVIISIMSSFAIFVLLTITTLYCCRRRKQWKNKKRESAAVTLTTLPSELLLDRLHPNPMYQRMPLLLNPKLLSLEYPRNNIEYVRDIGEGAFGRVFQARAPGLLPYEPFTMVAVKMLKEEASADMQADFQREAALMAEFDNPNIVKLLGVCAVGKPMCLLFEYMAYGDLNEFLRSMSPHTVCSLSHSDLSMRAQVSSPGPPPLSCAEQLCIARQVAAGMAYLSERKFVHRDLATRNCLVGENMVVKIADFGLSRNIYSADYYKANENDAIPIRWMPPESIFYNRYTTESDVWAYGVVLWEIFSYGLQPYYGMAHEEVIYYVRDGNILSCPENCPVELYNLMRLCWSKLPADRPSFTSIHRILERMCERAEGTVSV
To be noted: at 1 µM.

The target in experiment [2] is Platelet-derived growth factor receptor alpha (Homo sapiens) (UniProt P16234). To be noted: at 0.1 µM.
Platelet-derived growth factor receptor alpha (Homo sapiens), sequence (P16234 whole entry): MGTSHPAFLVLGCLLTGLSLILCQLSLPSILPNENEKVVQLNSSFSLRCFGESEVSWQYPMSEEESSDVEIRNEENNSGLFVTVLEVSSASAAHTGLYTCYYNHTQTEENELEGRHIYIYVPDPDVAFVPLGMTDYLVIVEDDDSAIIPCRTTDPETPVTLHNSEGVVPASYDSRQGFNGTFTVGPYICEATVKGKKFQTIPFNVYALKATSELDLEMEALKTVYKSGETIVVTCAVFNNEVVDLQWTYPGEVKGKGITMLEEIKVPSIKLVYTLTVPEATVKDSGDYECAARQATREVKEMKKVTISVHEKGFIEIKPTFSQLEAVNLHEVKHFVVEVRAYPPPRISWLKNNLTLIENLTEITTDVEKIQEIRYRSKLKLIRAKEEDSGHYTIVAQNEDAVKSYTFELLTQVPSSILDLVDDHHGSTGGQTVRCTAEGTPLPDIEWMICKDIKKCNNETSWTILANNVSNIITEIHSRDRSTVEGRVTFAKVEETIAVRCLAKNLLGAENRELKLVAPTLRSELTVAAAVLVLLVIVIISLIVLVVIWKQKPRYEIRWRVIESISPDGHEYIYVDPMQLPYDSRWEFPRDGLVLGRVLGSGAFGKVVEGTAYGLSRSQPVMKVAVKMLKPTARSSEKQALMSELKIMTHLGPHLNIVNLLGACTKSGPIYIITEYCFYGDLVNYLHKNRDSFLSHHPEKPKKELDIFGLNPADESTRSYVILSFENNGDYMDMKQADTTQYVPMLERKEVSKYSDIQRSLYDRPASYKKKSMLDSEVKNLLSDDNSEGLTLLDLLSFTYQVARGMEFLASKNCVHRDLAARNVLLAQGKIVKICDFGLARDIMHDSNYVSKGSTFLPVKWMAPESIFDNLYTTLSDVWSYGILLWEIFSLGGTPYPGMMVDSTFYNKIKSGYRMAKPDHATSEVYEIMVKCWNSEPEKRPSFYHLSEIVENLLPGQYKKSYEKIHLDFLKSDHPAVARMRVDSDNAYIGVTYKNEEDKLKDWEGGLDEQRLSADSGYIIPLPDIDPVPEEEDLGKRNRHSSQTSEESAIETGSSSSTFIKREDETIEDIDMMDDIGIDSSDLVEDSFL
Experiment [3] has the same target. As to conditions: at 1 µM.
Experiment [4] relates to Platelet-derived growth factor receptor alpha (Homo sapiens), P16234 [D842V]. As to conditions: at 0.1 µM.
Platelet-derived growth factor receptor alpha (Homo sapiens), P16234 [D842V], sequence (P16234 whole entry D842V): as the sequence (P16234 whole entry) above, with D842V counted along it
For experiment [5] the test system is unchanged. As to conditions: at 1 µM.
Experiment [6] deals with Platelet-derived growth factor receptor alpha (Homo sapiens), P16234 [T674I]. To be noted: at 0.1 µM.
Platelet-derived growth factor receptor alpha (Homo sapiens), P16234 [T674I], sequence (P16234 whole entry T674I): as the sequence (P16234 whole entry) above, with T674I counted along it
The test system is the same in experiment [7]. To be noted: at 1 µM.
Experiment [8] has as its system Platelet-derived growth factor receptor alpha (Homo sapiens), P16234 [V561D]. As to conditions: at 0.1 µM.
The test system is the same in experiment [9]. As to conditions: at 1 µM.
The target in experiment [10] is Platelet-derived growth factor receptor beta (Homo sapiens) (UniProt P09619). To be noted: at 0.1 µM.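 Further: reported value is the mean percent inhibition of the kinase.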
Platelet-derived growth factor receptor beta (Homo sapiens), sequence (P09619 whole entry): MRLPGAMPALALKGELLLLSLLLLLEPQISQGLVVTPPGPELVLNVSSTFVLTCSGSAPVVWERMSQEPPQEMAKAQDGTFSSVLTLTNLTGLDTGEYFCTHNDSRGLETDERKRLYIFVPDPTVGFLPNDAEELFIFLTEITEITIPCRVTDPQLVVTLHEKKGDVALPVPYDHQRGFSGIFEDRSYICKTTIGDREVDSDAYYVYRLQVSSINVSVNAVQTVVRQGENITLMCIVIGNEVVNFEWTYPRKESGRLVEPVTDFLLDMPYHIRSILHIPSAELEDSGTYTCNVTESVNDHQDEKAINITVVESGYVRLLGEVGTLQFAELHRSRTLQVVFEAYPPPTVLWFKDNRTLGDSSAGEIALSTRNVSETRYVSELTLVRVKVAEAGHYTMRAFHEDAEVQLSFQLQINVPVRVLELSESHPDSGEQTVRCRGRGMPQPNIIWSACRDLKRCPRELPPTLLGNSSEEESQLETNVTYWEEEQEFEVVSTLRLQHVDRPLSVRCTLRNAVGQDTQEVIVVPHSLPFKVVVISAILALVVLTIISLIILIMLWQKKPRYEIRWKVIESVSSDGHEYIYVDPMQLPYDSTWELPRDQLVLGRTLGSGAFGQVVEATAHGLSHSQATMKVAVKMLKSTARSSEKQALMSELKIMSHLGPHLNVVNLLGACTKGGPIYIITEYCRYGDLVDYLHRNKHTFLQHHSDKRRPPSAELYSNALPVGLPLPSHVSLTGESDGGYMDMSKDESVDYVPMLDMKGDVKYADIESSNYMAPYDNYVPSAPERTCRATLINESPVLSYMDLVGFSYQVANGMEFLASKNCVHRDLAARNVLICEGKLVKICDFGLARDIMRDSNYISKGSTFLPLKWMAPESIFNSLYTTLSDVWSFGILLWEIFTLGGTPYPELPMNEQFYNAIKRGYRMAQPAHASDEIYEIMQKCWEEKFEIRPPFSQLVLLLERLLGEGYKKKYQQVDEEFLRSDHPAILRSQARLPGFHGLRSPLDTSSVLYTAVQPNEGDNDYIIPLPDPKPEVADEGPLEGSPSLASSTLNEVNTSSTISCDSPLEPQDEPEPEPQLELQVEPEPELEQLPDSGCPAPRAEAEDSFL

The values below come from ChEMBL document CHEMBL1961873, “Compounds: GSK PKIS; Assays: Nanosyn kinase panel” (2012).

Platelet-derived growth factor receptor alpha (Homo sapiens), P16234 [V561D], sequence (P16234 whole entry V561D): as the sequence (P16234 whole entry) above, with V561D counted along it

With `CCN1CCC(CC(=O)Nc2n[nH]c3nnc(-c4cccc(F)c4F)cc23)CC1`, the inhibition – broadly, the relative decrease from the control value, in per cent – in experiment [1] was -2.42%; in experiment [2], 5.32%; in experiment [3], 10.4%; in [4], 4.75%; in experiment [5], 2.84%; in experiment [6], 3.48%. Besides, the inhibition in experiment [7] is 4.83%; in experiment [8], 2.85%; in [9], 3.83%; in experiment [10], -0.56%.

For `CNC(=O)c1cncc(/C=C/c2ccccc2Cl)c1`, the inhibition was 8.03% in [1]; 7.6% in [2]; 19.1% in [3]; -1.08% in experiment [4]; 4.93% in [5]; 2.9% in experiment [6]. In addition, the inhibition is 2.13% in experiment [7], 4.99% in [8], 23.1% in experiment [9] and 7.75% in [10].

For `O=C(O[C@H]1CN[C@H](C#Cc2cc3ncnc(Nc4ccc(Cc5ccccc5)cc4)c3s2)C1)N1CCOCC1`, the inhibition in experiment [1] is -2.65%; in [2] it was -1.51%; in experiment [3], 7.66%; in experiment [4], -1%; in [5] it was 2.55%; in experiment [6], 1.75%. The inhibition in experiment [7] is 3.96%; in experiment [8], -0.15%; in [9] it was 1.53%; in experiment [10], 2.34%.

Turning to `CC(=O)Nc1cccc(C#Cc2cncnc2Nc2ccc(OCc3cccc(F)c3)c(Cl)c2)c1`, the inhibition was determined as 6.82% in experiment [1]; 8.71% in experiment [2]; 15.1% in experiment [3]; 1.39% in experiment [4]; 1.82% in experiment [5]; 5.24% in experiment [6]. Also, the inhibition in [7] was 1.24%; in [8] it was -4.05%; in experiment [9], 4.74%; in experiment [10] it was 3.29%.

With `CCn1c(-c2nonc2N)nc2cnc(Oc3cccc(NC(=O)c4ccc(N(C)C)cc4)c3)cc21`, the inhibition in experiment [1] stood at 2.13%; in [2], 4.44%; in [3], 6.4%; in [4], 1.28%; in experiment [5] it was 1.65%; in experiment [6] it was 2.82%. Besides, the inhibition was found to be 4.91% in experiment [7], 1.85% in [8], 6.18% in experiment [9] and 3.88% in experiment [10].

Turning to `CC(=O)NCc1cccc(C#Cc2cncnc2Nc2ccc(OCc3cccc(F)c3)c(Cl)c2)c1`, the inhibition worked out at 3.72% in experiment [1]; 0.56% in experiment [2]; 6.14% in experiment [3]; 1.48% in experiment [4]; 1.63% in experiment [5]; 2.23% in experiment [6]. For the same molecule, the inhibition stood at 3.66% in experiment [7], 5.19% in [8], 2.8% in experiment [9] and 0.9% in experiment [10].

With `CCOc1ccc2c(-c3ccnc(Nc4cccc(C(F)(F)F)c4)n3)cnn2n1`, the inhibition in experiment [1] came out at 1.27%; in experiment [2] it was 9.61%; in [3], 27.3%; in [4], 2.8%; in experiment [5], 10.2%; in experiment [6], 3.74%. Moreover, the inhibition in experiment [7] amounted to 9.48%; in [8], 2.96%; in experiment [9] it was 15.9%; in experiment [10], 7.67%.

With `CN1CCC(n2cnc(-c3ccc(F)cc3)c2-c2ccnc(N)n2)CC1`, the inhibition in experiment [1] is 3.89%; in [2] it was 6.86%; in [3], 25.6%; in experiment [4], 3.56%; in [5] it was 17.9%; in [6] it was 4.48%. Further, the inhibition in experiment [7] was found to be 5.18%; in [8], 4.45%; in experiment [9], 16.9%; in [10] it was 4.26%.

For `[O-][S+]1CCN(Cc2ccc(-c3ccc4ncnc(Nc5ccc(OCc6cccc(F)c6)c(Cl)c5)c4c3)o2)CC1`, the inhibition in experiment [1] was 2.81%; in experiment [2] it was 7.43%; in experiment [3], 13.2%; in experiment [4], 4.45%; in experiment [5] it was 6.91%; in [6], 4%. Besides, the inhibition in experiment [7] is 6.97%; in experiment [8] it was 3.95%; in experiment [9], 8.29%; in experiment [10], 4.69%.

In the case of `CS(=O)(=O)CCNCc1ccc(-c2ccc3ncnc(Nc4ccc(OCc5ccccc5)c(C(F)(F)F)c4)c3c2)o1`, the inhibition is -0.25% in experiment [1]; 6.22% in experiment [2]; 7.17% in experiment [3]; 2.98% in experiment [4]; 2.15% in experiment [5]; 3.58% in experiment [6]. In addition, the inhibition in experiment [7] is 5.04%; in experiment [8], 3.38%; in experiment [9] it was 1.15%; in experiment [10] it was 1.55%.

Regarding `CC(C)COC(=O)c1ccc2c(c1)/C(=C/Nc1ccc(S(N)(=O)=O)cc1)C(=O)N2`, the inhibition in experiment [1] came to 51.3%; in experiment [2], 53.2%; in [3], 84.3%; in experiment [4], 60.7%; in experiment [5], 93.1%; in experiment [6] it was 4.41%. Moreover, the inhibition in [7] turned out to be 38.9%; in experiment [8], 44.7%; in experiment [9], 88.4%; in [10], 66.3%.

In the case of `N#Cc1c(NC(=O)c2ccc(F)cc2)sc2c1CCCC2`, the inhibition in experiment [1] stood at 2.55%; in experiment [2], 5.56%; in experiment [3], 7.32%; in experiment [4] it was 1.23%; in experiment [5] it was 1%; in experiment [6] it was 3.5%. Also, the inhibition stood at 3.1% in experiment [7], 0.92% in experiment [8], 3.17% in [9] and 1.37% in experiment [10].

With `CCCN1CCC(c2ccc(Nc3nc(Nc4cc(F)ccc4C(N)=O)c4cc[nH]c4n3)c(OC)c2)CC1`, the inhibition in [1] was found to be 15%; in [2], 8.78%; in [3], 46.5%; in experiment [4] it was 6.28%; in experiment [5] it was 43.8%; in experiment [6], 4.13%. The inhibition was 9.42% in experiment [7], 8.22% in experiment [8], 36.4% in [9] and 10.4% in experiment [10].

With `CCn1c(-c2nonc2N)nc2c(C#CC(C)(C)O)nc(OC[C@H](N)c3ccccc3)cc21`, the inhibition in experiment [1] amounted to 5.52%; in [2], 4.66%; in experiment [3] it was 43.8%; in experiment [4], 12.2%; in experiment [5], 61.6%; in experiment [6], 9.88%. In addition, the inhibition in [7] was 47%; in experiment [8], 4.88%; in experiment [9] it was 42.3%; in experiment [10], 13%.

On to `Fc1cccc(COc2ccc(Nc3ncnc4sc(-c5ccco5)cc34)cc2Cl)c1`, for which the inhibition is 3.44% in experiment [1]; 13.5% in experiment [2]; 19.9% in [3]; 3% in experiment [4]; 2.87% in [5]; 6.38% in experiment [6]. Also, the inhibition was 15.5% in experiment [7], 6.49% in experiment [8], 4.1% in experiment [9] and 7.85% in experiment [10].

In the case of `CCn1c(-c2nonc2N)nc2c(C#CC(C)(C)O)ncc(OC3CCNCC3)c21`, the inhibition worked out at 5.05% in experiment [1]; 4.05% in experiment [2]; 19.5% in experiment [3]; 5.06% in experiment [4]; 33.8% in experiment [5]; 4.95% in experiment [6]. Further, the inhibition amounted to 28.3% in [7], 2.59% in experiment [8], 17% in [9] and 5.33% in experiment [10].

Take `CNC(=O)c1cccc(C#Cc2cncnc2Nc2ccc(OCc3cccc(F)c3)c(Cl)c2)c1`: the inhibition in experiment [1] was -1.15%; in [2], 5.17%; in experiment [3] it was 17.4%; in [4], -0.74%; in [5], 2.9%; in experiment [6], 1.03%. The inhibition is 2.59% in experiment [7], 0.66% in [8], 4.6% in [9] and 4.41% in experiment [10].
